Inconclusive results are not listed. Unmarked numbers belong to inactive results. The source made the active and inactive calls. Calls come from the whole dose curve; as a rule, active = well fitted curve in the direction sought with a large enough effect; inconclusive = small, poorly fitted or top-dose-only effect, or another doubt; inactive = no such curve, though single readings can be large; an effect the other way counts as inactive or inconclusive.
Columns and labels:
[1] = Identifying Small Molecule Inhibitors of Pancreatic Cancer Stem Cells (SN12C, Adherent) (AID 1259358);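 note: cell survival measured after 48 h of compound exposure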
In short: (§1)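 Spheroids grown 14 days in stem cell media on hydrogel-coated nonadherent plates; 2D lines seeded directly. Compounds added after 4 h attachment, 48 h at 37C, 5% CO2; CellTiter-Glo luminescence normalized to DMSO (no inhibition) and no-cell wells (full inhibition).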

[2] = Identifying Small Molecule Inhibitors of Pancreatic Cancer Stem Cells (SN12C, Spheroid) (AID 1259360);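 note: 100% = DMSO-treated cells and 0% = wells without cells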
In short: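 Spheroids grown 14 days in stem cell media on nonadherent hydrogel before screening; cells attached 4 h, then compound exposure 48 h at 37C, 5% CO2. CellTiter-Glo luminescence normalized to DMSO (no inhibition) and no-cell wells (full inhibition).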

[3] = Identifying Small Molecule Inhibitors of Pancreatic Cancer Stem Cells (A278, Adherent) (AID 1259361);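 note: viability read after 48 h compound exposure; 100% = DMSO-treated cells and 0% = cell-free media-only wells; nearly all actives have a fitted effect of over 35% in size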
In short: as §1

[4] = P-glycoprotein substrates identified in KB-3-1 adenocarcinoma cell line, qHTS therapeutic library screen (AID 1346986); conditions: KB-3-1 parental cells viability, CellTiter-Glo, 72 h; at 44.5 µM (top of the series) unless noted; note: nearly all actives have a fitted effect of over 60% in size
In short: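 Compounds were tested in dose-response against KB-3-1 and KB-8-5-11 cells at 37 degree C for 72 h, and viability was measured by luminescence. AC50 values came from curve fitting with class-based activity calls.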

[5] = qHTS assay to identify small molecule inhibitors of chordoma cells - UCH-1 (AID 1259355); note: % is set by controls: 0 for no effect and ±100 for the full control effect; nearly all actives have a fitted effect of over 55% in size
In short: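 Cells (800/well) were seeded and left overnight at 37 C, 5% CO2, then treated with drugs at 15 concentrations plus a combination mix of auranofin, camptothecin, doxorubicin, rubitecan and topotecan. Viability after 48hr was read by CellTiter-Glo luminescence.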

[6] = qHTS assay to identify small molecule inhibitors of chordoma cells - UCH-2 (AID 1259356); note: % is set by controls: 0 for no effect and ±100 for the full control effect

## O=P1(N(CCCl)CCCl)NCCCO1 (centres undefined)
[1]
  outcome: inactive
[2]
  outcome: inactive
[3]
  outcome: inactive

## C[C@]12CC[C@@H]3c4ccc(OC(=O)N(CCCl)CCCl)cc4CC[C@H]3[C@@H]1CC[C@@H]2OP(=O)(O)O
[4]
  outcome: inactive

## O=C(O)CCCc1ccc(N(CCCl)CCCl)cc1
[4]
  outcome: inactive

## CCCCCCC(=O)CCCCCC/C=C/C[C@@H](O)[C@H](O)[C@@](N)(CO)C(=O)O
[5]
  outcome: inactive
[6]
  outcome: inactive

## COc1ccc2c(c1OC)C(=O)O[C@H]2[C@@H]1c2cc3c(cc2CCN1C)OCO3
[6]
  outcome: inactive

## O=C1c2ccccc2C(=O)c2ccccc21
[5]
  outcome: inactive
[6]
  outcome: inactive

## CCCC(C)(COC(N)=O)COC(N)=O
[5]
  outcome: inactive
[6]
  outcome: inactive

## Cc1ncsc1CCCl
[5]
  outcome: inactive
[6]
  outcome: inactive

## CN1C(=O)CC(=O)N(c2ccccc2)c2cc(Cl)ccc21
[5]
  outcome: inactive
[6]
  outcome: inactive

## [N-]=[N+]=CC(=O)OC[C@H](N)C(=O)O
[6]
  outcome: inactive

## COC1CC(=C(c2cccs2)c2cccs2)C[N+](C)(C)C1 (centres undefined)
[5]
  outcome: inactive
[6]
  outcome: inactive

## C[C@]12CC[C@@H]3c4ccc(OC(=O)N(CCCl)CCCl)cc4CC[C@H]3[C@@H]1CC[C@@H]2O
[5]
  outcome: inactive
[6]
  outcome: inactive

## CC(=O)OCC1=C(C(=O)O)N2C(=O)[C@@H](N)[C@H]2SC1
[5]
  outcome: inactive
[6]
  outcome: inactive
[4]
  outcome: inactive

## Cc1nnc2n1-c1ccc(Cl)cc1C(c1ccccc1Cl)=NC2
[5]
  outcome: inactive
[6]
  outcome: inactive

## Nc1ccccc1C(=O)O
[5]
  outcome: inactive
[6]
  outcome: inactive

## C=CCN1C[C@H](C)N([C@H](c2ccc(C(=O)N(CC)CC)cc2)c2cccc(OC)c2)C[C@H]1C
[5]
  outcome: inactive
[6]
  outcome: inactive
[4]
  outcome: inactive [at 9.29 µM]

## Cc1nnc2n1-c1ccc(Cl)cc1C(c1ccccc1)=NC2
[6]
  outcome: inactive

## c1ccc2c(c1)sc1ccccc12
[5]
  outcome: inactive
[6]
  outcome: inactive

## O=C(Nc1ccc(Br)cc1)c1cc(Br)cc(Br)c1O
[5]
  outcome: inactive
[6]
  outcome: inactive

## O=c1[nH]oc2c1CCNC2
[5]
  outcome: inactive
[6]
  outcome: inactive

## Nc1nc(N)nc(NC2CC2)n1
[5]
  outcome: inactive
[6]
  outcome: inactive

## CCC1(CC)C(=O)C=CNC1=O
[5]
  outcome: inactive
[6]
  outcome: inactive

## CCCCCCCCCC(=O)O[C@H]1CC[C@H]2[C@@H]3CCC4=CC(=O)CC[C@@H]4[C@H]3CC[C@]12C
[6]
  outcome: inactive

## Clc1ccc2c(c1)C(c1ccccc1)=NCc1nncn1-2
[5]
  outcome: inactive
[6]
  outcome: inactive

## O=c1oc2ccccc2c(O)c1Cc1c(O)c2ccccc2oc1=O
[5]
  outcome: inactive
[6]
  outcome: inactive

## COP(=S)(OC)Oc1ccc(S(=O)(=O)N(C)C)cc1
[6]
  outcome: inactive

## CCOP(=S)(OCC)Oc1ccc2c(C)c(Cl)c(=O)oc2c1
[5]
  outcome: inactive
[6]
  outcome: inactive

## CCCCCN(C)CCC(O)(P(=O)(O)O)P(=O)(O)O
[5]
  outcome: inactive
[6]
  outcome: inactive
[4]
  outcome: inactive

## CC(=O)NC1CCSC1=O (centres undefined)
[5]
  outcome: inactive
[6]
  outcome: inactive

## Oc1ccc(Cl)cc1
[5]
  outcome: inactive
[6]
  outcome: inactive

## COc1c2c(cc3c1OCO3)CCN(C)C2
[6]
  outcome: inactive

## CC(C)(C)NCC(O)c1ccccc1Cl (centres undefined)
[5]
  activity, negative = inhibition: 11.9% [at 9.21 µM]
[6]
  outcome: inactive

## C[C@]12CCC(=O)C=C1CC[C@@H]1[C@@H]2CC[C@]2(C)C(=O)CC[C@@H]12
[5]
  outcome: inactive
[6]
  outcome: inactive

## Clc1ccc(C(c2ccc(Cl)cc2)C(Cl)(Cl)Cl)cc1
[5]
  outcome: inactive
[6]
  outcome: inactive

## NCCc1ccc(O)cc1
[6]
  outcome: inactive

## COC(=O)C(c1ccccc1)C1CCCCN1 (centres undefined)
[5]
  outcome: inactive
[6]
  outcome: inactive

## CN1C[C@H](C(=O)N[C@]2(C)O[C@@]3(O)[C@@H]4CCCN4C(=O)[C@H](Cc4ccccc4)N3C2=O)C=C2c3cccc4[nH]cc(c34)C[C@H]21
[6]
  outcome: inactive

## O=C1CN=C(c2ccccc2)c2cc([N+](=O)[O-])ccc2N1
[5]
  outcome: inactive
[6]
  outcome: inactive

## CCC1(c2ccccc2)C(=O)N(COC)C(=O)N(COC)C1=O
[5]
  outcome: inactive
[6]
  outcome: inactive

## C#C[C@]1(O)CC[C@H]2[C@@H]3CCC4=CC(=O)CC[C@]4(C)[C@H]3CC[C@@]21C
[5]
  outcome: inactive
[6]
  outcome: inactive

## NC(=O)c1cc([N+](=O)[O-])cc([N+](=O)[O-])c1
[5]
  outcome: inactive
[6]
  outcome: inactive

## NC1=NC(=O)C(c2ccccc2)O1 (centres undefined)
[5]
  outcome: inactive
[6]
  outcome: inactive

## Nc1ccn(C[C@@H](CO)OCP(=O)(O)O)c(=O)n1
[4]
  outcome: inactive [at 17.4 µM]
